Reference: PubChem BioAssay AID560 (The Scripps Research Institute Molecular Screening Center, 2006)
In all, about 65,000 compounds went through this assay and about 980 (1.5%) were called active. The entries come from a sample that favours actives as a whole. Unmarked numbers belong to inactive results.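 Rule for the calls: active = activation above the mean of all tested compounds plus 3 SD (cut at about 49% in these data); inactive = the rest.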

The compounds below were run against Nuclear receptor ROR-alpha (Homo sapiens) (UniProt P35398) (assay: activators of orphan receptor RORA, primary screen, cell-based, luminescence (AID 560;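 note: 0% = DMSO-treated RORA cells and 100% = added signal equal to DMSO minus mock-transfected cells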)). Conditions: CHO-K1 Gal4-RORA LBD luciferase reporter, at 10 µM, stronger effect = higher value, percent increase over mock-subtracted basal signal.
Chain of Nuclear receptor ROR-alpha (Homo sapiens) (P35398 whole entry, looked up, the tested form may be a part): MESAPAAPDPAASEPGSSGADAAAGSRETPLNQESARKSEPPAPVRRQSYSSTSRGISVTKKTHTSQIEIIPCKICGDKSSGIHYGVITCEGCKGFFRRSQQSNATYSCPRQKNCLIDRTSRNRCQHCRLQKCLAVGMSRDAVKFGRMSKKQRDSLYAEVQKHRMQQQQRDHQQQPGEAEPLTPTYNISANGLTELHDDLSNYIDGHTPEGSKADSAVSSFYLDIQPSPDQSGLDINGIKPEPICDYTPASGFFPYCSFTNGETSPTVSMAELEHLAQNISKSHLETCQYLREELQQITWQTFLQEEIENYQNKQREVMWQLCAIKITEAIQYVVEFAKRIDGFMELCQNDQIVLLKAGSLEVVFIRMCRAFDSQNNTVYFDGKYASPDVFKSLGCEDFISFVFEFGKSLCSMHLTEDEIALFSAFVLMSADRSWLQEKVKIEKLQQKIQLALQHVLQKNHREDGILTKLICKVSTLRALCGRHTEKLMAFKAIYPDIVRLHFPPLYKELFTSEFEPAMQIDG

In order of rising activation:
1. COc1ccc(-c2nc(-c3ccccc3)no2)c(OC)c1  -78.4%
2. CCOc1ccc(-c2nnc(-c3ccco3)o2)cc1  -31.6%
3. C[N+]1(CCNC(=O)/C=N/O)CCCCC1  -28.3%
4. CCOc1cc(S(=O)(=O)NCc2ccc3c(c2)OCO3)ccc1F  -24.1%
5. COc1ccc(-c2cc3ccc(OCc4nn[nH]n4)cc3oc2=O)cc1  -23.3%
6. Cc1cc(Cl)c(S(=O)(=O)NCCC(=O)O)cc1OCC(N)=O  -22.1%
7. CN(C)c1ccc(CNC23CN4CN(CN(C4)C2)C3)cc1  -19.1%
8. CCOCCCNS(=O)(=O)Cc1ccccc1  -16.2%
9. O=C(CN1CCOCC1)N1CCCc2c1c(=O)oc1ccc(OCc3ccccc3)cc21  -15.9%
10. O=C(C1CCCO1)N1CCC(c2nc3ccccc3[nH]2)CC1 (configuration not stated)  -13.4%
11. O=C1CCCC2=C1C(c1cccs1)n1nc(SCc3ccccc3)nc1N2 (configuration not stated)  -13.1%
12. COc1ccc(OCCCON2C(=O)c3ccccc3C2=O)cc1  -11.1%
13. COCCn1nnnc1CN1CCC(NC(=O)Nc2cccc(OC)c2)CC1  -9%
14. CC(C)C(c1nnnn1CCc1ccccc1)N1CCN(C(=O)c2ccco2)CC1 (configuration not stated)  -9%
15. CCn1c(CSc2ncccn2)nnc1SCC(=O)N1c2ccccc2CC1C (configuration not stated)  -7.8%
16. Fc1c(F)c(C(F)(F)F)c(F)c(F)c1N1CCN(c2ccc3nnc(C(F)(F)F)n3n2)CC1  -6.8%
17. O=C(Nc1ncccn1)c1cccs1  -6.7%
18. CCC(CC)c1nnc(NS(=O)(=O)Cc2ccccc2)s1  -5.9%
19. CCn1cc(C(=O)NCC2CCCO2)c(=O)c2cc(S(=O)(=O)N3CCCCC3)ccc21 (configuration not stated)  -5.2%
20. C=C(C)Cn1c(SCC(=O)NCc2ccco2)nc2sc3c(c2c1=O)CCC3  -4%
21. CCOc1cc(C(=O)Nc2ncccn2)cc(OCC)c1OCC  -3.1%
22. CC(=O)Nc1ccc(NS(=O)(=O)c2cc(C)sc2C)cc1  -3%
23. COc1ccccc1N1CCN(C(=O)c2cc(-c3ccc(Br)cc3)on2)CC1  -2.4%
24. O=C(Nc1ccon1)c1cccc(Cl)c1  -2.3%
25. O=C(O)C1OC(C(=O)O)C2C1C(F)(F)C2(F)F (configuration not stated)  -1.8%
26. COc1cccc(C(=O)c2cc3ccc(O)cc3oc2=O)c1  0.2%
27. O=C(CSc1nnc(-c2cnccn2)n1Cc1ccco1)c1ccc(Cl)c(Cl)c1  1.4%
28. Oc1ccc2nc(Cc3ccccc3)[nH]c2c1  2.5%
29. CN(Cc1ccccc1)Cc1ccccc1F  5.2%
30. COc1cc(-c2nc(-c3ccncc3)no2)cc(OC)c1OC  5.3%
31. CCCn1c(=O)c(-c2ccccc2)c(O)c2ccccc21  5.6%
32. COc1ccc(CC(=O)Nc2ccc(-c3nnc(-c4ccccc4)o3)cc2)cc1  8.7%
33. O=C(Nc1ccc(-c2nnc(-c3ccccc3)o2)cc1)c1ccc(Br)o1  9.1%
34. CN(C)CCSc1nc(N)c2c3c(sc2n1)COC(C)(C)C3  10.3%
35. CCN(CC)C(=O)CSc1nnc(-c2cnccn2)n1-c1ccc(C)cc1  12%
36. Cn1c(CNC(=O)C(C)(C)C)nc2ccccc21  13.9%
37. c1ccc2[nH]c(-c3nc4ccccc4[nH]3)nc2c1  14.8%
38. O=C(c1cc(-c2ccccc2O)on1)N1CCCC1  18.2%
39. Cn1c(=O)n(C)c2cc(C(=O)Nc3ccc4c(c3)OCO4)ccc21  19.1%
40. Cc1ccc(OCC(=O)Nc2ccc(-c3nnc(-c4ccco4)o3)cc2)cc1  20.8%
41. O=C(CSCc1cccs1)N1CCCC1  22.9%
42. Cc1cc(NC(=O)c2cc(-c3cccs3)on2)nn1Cc1ccc(Cl)cc1  27.5%
43. CC(C)C(=O)Nc1cccc(C(=O)Nc2ccc3c(c2)OCO3)c1  31.6%
44. Cn1c(SCc2nc3ccccc3s2)nnc1-c1ccc2c(c1)OCO2  37.8%
45. O=C(CCCn1c(SCC(=O)c2ccc(F)cc2)nc2ccccc2c1=O)NCc1ccco1  40.5%
46. CC(C)OC(=O)c1sc2nc3c(cc2c1N)C(=O)CCC3  47.6%

With Cn1c(SCc2c(F)cccc2Cl)nnc1-c1cnccn1 the activation was 62.8% (active).
In the case of Oc1ccc(Cl)cc1/C=N/c1nc2ccccc2[nH]1, the activation is reported as 51.7% (active).
With O=c1oc2cc(O)ccc2cc1-c1ccc(F)cc1 the activation was 61.8% (active).
For CCC(=O)Oc1cccc(C(=O)Nc2ccc(-c3nnc(-c4ccco4)o3)cc2)c1, the activation was 112% (active).
With Cn1c(=O)c(C(=O)Nc2ncccn2)c(O)c2ccccc21 the activation was 61% (active).
COc1ccccc1-c1cc(C(=O)N2CCCCC2)no1 was tested, and the activation was 56.5% (active).
O=C(c1cc(-c2cccs2)on1)N1CCCCC1 was tested, and the activation was 63.4% (active).
With C=C(C)CSc1nc(N)c2c3c(sc2n1)CCC3 the activation was 56.2% (active).
For COc1ccc(-c2noc(-c3cccc(OC)c3OC)n2)cc1OC, the activation was 89.8% (active).
For COc1ccc(C(=O)Nc2ccc3c(c2)OCO3)cc1OC, the activation was 69.8% (active).
With Nc1ccc(-c2nnc(-c3ccc(-c4ccccc4)cc3)o2)cc1 the activation was 60.7% (active).
